Data on 7 compounds can be found in ChEMBL document CHEMBL1961873, “Compounds: GSK PKIS; Assays: Nanosyn kinase panel” (2012).

For test [1], the target named is T1, Ephrin type-B receptor 2 (Homo sapiens) (UniProt P29323).
T1 sequence (whole entry): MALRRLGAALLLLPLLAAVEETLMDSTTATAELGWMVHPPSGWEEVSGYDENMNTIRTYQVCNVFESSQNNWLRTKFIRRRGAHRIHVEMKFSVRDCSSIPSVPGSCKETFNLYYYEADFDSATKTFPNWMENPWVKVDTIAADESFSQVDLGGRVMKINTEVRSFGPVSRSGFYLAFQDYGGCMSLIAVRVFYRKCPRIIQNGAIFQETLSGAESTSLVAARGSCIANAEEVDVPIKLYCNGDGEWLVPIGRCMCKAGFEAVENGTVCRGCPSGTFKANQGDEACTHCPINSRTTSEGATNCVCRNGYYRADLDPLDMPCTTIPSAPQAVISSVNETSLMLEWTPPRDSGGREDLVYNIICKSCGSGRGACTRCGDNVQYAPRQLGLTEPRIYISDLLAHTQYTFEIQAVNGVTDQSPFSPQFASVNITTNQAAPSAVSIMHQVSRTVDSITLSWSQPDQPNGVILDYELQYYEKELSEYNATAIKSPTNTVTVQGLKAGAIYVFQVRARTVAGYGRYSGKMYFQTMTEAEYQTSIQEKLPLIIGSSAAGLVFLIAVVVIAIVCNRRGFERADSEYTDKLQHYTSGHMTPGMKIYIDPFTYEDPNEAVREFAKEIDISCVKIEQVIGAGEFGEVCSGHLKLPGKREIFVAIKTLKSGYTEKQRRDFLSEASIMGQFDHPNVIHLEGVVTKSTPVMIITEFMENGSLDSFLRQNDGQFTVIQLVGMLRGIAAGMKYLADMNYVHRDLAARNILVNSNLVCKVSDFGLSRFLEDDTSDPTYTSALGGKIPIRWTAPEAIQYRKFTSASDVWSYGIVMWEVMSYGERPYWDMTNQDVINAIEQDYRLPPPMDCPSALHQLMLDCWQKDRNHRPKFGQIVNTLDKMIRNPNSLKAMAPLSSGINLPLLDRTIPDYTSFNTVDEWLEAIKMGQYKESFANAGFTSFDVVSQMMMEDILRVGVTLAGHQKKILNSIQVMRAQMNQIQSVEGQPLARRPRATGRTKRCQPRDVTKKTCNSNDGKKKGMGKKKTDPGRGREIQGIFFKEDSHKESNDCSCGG
To be noted: at 1 µM.

Test [2] concerns the target T2, Ephrin type-B receptor 3 (Homo sapiens) (UniProt P54753).
T2 sequence (whole entry): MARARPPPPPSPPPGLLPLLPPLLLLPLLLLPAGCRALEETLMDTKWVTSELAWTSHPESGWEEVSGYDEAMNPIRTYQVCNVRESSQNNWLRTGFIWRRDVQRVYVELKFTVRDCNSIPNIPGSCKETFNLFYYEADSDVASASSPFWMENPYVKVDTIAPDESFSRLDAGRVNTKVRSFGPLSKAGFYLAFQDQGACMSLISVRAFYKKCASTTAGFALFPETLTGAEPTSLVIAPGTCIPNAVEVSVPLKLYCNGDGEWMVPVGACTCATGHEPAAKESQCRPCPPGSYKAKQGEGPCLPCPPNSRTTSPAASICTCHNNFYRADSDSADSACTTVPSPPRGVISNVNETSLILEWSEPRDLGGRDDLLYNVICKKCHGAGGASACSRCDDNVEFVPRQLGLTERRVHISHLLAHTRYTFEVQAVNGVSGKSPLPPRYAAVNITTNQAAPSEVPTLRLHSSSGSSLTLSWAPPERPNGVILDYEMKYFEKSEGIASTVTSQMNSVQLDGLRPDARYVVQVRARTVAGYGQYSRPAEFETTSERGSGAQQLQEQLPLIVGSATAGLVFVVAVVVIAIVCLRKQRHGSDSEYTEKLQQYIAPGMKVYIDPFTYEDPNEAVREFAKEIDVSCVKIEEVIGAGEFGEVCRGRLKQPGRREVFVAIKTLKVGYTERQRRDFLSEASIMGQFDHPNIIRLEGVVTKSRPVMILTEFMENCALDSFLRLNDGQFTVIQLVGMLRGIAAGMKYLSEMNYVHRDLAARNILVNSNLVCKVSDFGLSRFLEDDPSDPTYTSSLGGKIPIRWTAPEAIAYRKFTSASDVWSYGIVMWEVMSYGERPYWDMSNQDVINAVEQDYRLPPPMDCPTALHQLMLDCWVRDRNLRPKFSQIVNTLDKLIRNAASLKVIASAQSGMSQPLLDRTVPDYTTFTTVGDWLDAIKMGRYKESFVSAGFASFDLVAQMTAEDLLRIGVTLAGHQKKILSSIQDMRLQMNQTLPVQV
The note with it: at 0.1 µM.

For test [3], the target named is T2, Ephrin type-B receptor 3 (Homo sapiens). To be noted: at 1 µM.
For test [4], the target named is T3, Ephrin type-B receptor 4 (Homo sapiens) (UniProt P54760).
T3 sequence (whole entry): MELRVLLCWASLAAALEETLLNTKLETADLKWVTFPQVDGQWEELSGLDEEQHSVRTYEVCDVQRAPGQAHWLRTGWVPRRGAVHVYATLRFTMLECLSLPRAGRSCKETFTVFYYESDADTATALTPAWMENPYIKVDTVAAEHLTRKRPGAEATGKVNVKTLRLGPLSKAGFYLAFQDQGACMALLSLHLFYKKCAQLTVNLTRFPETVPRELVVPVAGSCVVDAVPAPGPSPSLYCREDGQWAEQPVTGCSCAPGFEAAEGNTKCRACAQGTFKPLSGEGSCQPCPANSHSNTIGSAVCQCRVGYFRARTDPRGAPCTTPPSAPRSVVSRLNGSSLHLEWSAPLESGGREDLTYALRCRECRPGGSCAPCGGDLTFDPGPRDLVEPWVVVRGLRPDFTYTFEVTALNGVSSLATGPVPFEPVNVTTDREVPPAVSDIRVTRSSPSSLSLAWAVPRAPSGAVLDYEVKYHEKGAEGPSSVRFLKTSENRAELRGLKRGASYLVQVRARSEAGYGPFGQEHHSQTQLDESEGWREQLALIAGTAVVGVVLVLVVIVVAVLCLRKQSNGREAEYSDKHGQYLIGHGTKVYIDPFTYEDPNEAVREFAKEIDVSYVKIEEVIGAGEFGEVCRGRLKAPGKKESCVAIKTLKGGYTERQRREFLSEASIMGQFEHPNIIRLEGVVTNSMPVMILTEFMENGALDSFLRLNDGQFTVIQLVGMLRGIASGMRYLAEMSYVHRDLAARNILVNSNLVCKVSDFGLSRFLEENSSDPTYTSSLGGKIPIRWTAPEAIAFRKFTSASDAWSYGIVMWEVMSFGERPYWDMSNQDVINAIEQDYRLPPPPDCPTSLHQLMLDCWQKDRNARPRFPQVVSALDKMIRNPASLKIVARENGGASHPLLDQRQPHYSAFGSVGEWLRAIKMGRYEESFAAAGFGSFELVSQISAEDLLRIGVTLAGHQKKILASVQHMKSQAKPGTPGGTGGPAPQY
To be noted: at 0.1 µM.

For test [5], the target named is T3, Ephrin type-B receptor 4 (Homo sapiens). The note with it: at 1 µM.
Test [6] deals with Receptor tyrosine-protein kinase erbB-2 (Homo sapiens) (UniProt P04626). To be noted: at 0.1 µM.
The target is the same in test [7]. The note with it: at 1 µM.
Test [8] addresses Receptor tyrosine-protein kinase erbB-4 (Homo sapiens) (UniProt Q15303). To be noted: at 0.1 µM.
Test [9] has the same target. To be noted: at 1 µM.
Test [10] concerns the target Tyrosine-protein kinase Fer (Homo sapiens) (UniProt P16591). The note with it: at 0.1 µM.
For test [11] the target is unchanged. To be noted: at 1 µM.
Test [12] deals with Tyrosine-protein kinase Fes/Fps (Homo sapiens) (UniProt P07332). The note with it: at 0.1 µM.
Test [13] has the same target. The note with it: at 1 µM.
In test [14] the target is Fibroblast growth factor receptor 1 (Homo sapiens) (UniProt P11362). The note with it: at 0.1 µM.
Test [15] shares this target. The note with it: at 1 µM.
Test [16] deals with Fibroblast growth factor receptor 2 (Homo sapiens) (UniProt P21802). To be noted: at 0.1 µM.
Test [17] has the same target. The note with it: at 1 µM.
The target in test [18] is Fibroblast growth factor receptor 3 (Homo sapiens) (UniProt P22607). The note with it: at 0.1 µM.
Test [19] has the same target. The note with it: at 1 µM.
Test [20] has as its target Fibroblast growth factor receptor 4 (Homo sapiens) (UniProt P22455). To be noted: at 0.1 µM.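 Further: values are mean percent inhibition of FGFR4.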

Sequence of Tyrosine-protein kinase Fes/Fps (Homo sapiens) (P07332 whole entry): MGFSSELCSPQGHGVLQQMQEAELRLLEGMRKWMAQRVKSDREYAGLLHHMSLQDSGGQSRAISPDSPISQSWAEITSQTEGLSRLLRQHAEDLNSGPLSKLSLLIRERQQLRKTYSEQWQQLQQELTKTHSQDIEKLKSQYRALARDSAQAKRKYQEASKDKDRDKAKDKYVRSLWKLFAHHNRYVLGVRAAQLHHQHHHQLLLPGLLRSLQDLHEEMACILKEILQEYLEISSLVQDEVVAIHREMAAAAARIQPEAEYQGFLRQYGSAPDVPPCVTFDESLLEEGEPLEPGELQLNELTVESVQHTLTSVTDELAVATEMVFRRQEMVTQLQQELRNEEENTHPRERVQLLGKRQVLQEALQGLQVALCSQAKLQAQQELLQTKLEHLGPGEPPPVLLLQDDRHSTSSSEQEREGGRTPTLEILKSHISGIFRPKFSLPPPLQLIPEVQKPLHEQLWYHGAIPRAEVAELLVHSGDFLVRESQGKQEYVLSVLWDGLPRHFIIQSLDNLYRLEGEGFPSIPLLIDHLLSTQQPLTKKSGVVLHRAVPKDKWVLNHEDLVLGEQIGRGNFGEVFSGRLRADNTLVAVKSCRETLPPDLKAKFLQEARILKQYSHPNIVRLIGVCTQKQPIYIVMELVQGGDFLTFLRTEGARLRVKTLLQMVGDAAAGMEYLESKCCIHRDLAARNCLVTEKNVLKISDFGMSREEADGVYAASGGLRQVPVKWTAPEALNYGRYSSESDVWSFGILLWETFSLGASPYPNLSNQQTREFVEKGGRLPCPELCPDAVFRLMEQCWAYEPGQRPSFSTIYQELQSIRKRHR
Sequence of Receptor tyrosine-protein kinase erbB-4 (Homo sapiens) (Q15303 whole entry): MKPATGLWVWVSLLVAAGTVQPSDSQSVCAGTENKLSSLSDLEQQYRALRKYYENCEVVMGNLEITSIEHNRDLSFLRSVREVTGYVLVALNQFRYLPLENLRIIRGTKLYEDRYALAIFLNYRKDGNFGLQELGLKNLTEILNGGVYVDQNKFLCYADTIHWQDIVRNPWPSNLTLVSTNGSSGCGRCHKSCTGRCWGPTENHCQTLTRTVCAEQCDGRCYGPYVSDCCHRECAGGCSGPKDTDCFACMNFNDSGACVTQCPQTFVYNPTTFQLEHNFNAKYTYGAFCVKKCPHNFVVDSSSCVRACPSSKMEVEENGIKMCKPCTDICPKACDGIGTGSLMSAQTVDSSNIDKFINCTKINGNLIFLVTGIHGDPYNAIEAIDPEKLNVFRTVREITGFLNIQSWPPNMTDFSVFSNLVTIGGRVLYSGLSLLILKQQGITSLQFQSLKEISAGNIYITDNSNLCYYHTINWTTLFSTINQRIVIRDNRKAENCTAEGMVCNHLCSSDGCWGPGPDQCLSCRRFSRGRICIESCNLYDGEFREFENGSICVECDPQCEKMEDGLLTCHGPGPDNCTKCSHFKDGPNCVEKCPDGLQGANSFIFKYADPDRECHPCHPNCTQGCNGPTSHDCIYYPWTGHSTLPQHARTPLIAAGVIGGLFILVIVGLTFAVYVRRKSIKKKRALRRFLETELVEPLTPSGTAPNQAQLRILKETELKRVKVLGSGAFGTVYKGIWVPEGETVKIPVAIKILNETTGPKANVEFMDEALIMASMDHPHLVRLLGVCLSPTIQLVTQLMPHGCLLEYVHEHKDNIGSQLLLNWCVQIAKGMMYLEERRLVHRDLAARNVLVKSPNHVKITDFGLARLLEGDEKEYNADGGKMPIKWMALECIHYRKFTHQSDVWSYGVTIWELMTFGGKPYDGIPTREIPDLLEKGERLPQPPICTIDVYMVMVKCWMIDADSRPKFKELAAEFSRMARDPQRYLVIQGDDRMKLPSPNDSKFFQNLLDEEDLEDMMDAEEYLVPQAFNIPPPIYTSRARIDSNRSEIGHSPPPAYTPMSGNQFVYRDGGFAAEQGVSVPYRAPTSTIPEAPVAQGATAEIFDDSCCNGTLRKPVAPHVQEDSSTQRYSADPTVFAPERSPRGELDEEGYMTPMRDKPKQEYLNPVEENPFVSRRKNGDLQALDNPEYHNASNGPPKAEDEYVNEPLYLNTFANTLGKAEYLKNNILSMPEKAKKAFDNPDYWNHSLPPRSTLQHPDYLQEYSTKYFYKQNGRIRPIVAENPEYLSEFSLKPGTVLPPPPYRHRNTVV
Sequence of Tyrosine-protein kinase Fer (Homo sapiens) (P16591 whole entry, looked up): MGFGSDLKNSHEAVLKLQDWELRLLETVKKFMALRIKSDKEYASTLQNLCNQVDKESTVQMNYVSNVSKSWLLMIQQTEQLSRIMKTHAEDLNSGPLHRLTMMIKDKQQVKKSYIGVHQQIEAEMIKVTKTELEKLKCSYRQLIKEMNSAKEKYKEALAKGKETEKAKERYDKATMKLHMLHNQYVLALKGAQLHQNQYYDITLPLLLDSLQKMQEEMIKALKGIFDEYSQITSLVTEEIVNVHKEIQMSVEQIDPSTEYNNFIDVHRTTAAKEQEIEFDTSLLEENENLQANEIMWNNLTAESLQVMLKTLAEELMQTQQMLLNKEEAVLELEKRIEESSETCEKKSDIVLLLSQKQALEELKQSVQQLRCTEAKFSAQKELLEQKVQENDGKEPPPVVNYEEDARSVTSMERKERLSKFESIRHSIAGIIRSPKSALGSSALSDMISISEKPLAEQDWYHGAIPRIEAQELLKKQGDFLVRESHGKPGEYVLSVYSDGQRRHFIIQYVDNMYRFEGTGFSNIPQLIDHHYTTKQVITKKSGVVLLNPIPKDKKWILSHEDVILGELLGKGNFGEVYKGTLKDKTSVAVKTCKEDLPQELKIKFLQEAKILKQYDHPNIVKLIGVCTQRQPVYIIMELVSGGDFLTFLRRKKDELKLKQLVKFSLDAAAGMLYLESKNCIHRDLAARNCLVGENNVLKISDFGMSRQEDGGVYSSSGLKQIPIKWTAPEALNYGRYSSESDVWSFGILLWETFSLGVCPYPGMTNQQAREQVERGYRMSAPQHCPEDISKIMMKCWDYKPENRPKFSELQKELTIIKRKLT
Sequence of Receptor tyrosine-protein kinase erbB-2 (Homo sapiens) (P04626 whole entry): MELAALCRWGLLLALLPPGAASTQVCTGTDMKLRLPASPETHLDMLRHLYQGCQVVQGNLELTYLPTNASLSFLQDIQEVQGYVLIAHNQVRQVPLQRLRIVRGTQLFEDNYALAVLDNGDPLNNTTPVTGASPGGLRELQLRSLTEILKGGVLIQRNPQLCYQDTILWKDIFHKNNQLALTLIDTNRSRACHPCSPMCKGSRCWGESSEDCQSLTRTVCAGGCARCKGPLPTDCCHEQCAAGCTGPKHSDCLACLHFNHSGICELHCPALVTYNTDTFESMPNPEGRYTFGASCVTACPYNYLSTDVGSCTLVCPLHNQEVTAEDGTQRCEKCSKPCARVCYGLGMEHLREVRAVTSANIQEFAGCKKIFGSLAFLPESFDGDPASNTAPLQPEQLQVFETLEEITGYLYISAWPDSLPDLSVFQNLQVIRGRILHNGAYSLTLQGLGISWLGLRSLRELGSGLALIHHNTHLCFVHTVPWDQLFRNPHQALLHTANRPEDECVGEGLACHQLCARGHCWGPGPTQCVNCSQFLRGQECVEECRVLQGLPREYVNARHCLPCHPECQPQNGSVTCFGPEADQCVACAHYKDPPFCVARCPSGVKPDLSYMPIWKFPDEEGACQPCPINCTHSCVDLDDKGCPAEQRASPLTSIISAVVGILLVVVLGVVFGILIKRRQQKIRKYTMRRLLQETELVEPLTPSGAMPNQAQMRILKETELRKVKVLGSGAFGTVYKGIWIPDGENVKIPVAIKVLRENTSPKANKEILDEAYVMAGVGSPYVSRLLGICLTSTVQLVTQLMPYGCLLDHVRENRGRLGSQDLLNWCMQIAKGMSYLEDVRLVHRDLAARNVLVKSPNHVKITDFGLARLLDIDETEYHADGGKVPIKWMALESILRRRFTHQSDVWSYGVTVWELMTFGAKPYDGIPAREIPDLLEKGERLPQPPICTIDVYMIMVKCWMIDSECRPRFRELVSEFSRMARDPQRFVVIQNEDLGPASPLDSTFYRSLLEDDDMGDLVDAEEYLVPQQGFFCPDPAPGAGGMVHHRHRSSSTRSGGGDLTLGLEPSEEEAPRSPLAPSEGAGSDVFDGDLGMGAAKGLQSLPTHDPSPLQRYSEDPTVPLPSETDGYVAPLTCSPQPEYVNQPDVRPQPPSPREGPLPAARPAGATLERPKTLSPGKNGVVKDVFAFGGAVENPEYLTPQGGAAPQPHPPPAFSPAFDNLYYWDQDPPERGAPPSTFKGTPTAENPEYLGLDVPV
Sequence of Fibroblast growth factor receptor 2 (Homo sapiens) (P21802 22-821 limits assumed): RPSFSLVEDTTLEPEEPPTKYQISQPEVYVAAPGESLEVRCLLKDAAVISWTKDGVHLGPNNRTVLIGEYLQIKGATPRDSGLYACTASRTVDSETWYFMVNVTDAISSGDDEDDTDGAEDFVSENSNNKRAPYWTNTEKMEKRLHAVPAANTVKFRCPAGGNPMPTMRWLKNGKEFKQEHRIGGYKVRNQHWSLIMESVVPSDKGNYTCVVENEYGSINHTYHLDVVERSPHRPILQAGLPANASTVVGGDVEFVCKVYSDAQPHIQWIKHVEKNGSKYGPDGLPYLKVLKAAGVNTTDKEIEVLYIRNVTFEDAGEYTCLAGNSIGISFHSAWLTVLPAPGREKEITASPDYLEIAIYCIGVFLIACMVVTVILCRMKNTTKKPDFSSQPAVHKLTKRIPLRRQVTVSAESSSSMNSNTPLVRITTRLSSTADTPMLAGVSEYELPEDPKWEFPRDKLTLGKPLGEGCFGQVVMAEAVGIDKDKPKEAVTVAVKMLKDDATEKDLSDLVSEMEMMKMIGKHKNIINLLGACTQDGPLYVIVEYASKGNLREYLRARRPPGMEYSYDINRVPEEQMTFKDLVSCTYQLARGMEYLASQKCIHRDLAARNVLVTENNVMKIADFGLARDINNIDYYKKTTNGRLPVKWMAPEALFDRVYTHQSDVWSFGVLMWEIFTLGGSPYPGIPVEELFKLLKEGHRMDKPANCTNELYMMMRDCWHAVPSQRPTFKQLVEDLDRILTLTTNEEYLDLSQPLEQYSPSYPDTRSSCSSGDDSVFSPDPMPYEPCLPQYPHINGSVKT

By inhibition is commonly meant the relative decrease from the control value, in per cent. As for `O=C1NC(=O)C(c2cccc(Cl)c2)=C1Nc1ccc(Cl)c(C(=O)O)c1`, the inhibition came out at 3.04% in [1]; 10.6% in test [2]; 4.29% in [3]; 0.79% in test [4]; 0.05% in test [5]; 2.66% in test [6]. Moreover, the inhibition came to 1.74% in test [7]; 7.3% in test [8]; 10% in test [9]; 3.46% in [10]; 2.51% in test [11]; 2.13% in test [12]. Further, the inhibition in [13] was 2.52%; in [14] it was 3.46%; in [15], 16.2%; in test [16] it was 8.43%; in test [17], 20.6%; in [18], 6.79%. In addition, the inhibition in test [19] is 24.8%; in test [20] it was -1.89%.
Consider `COc1ccc(C2=C(N3CCc4ccccc43)C(=O)NC2=O)cc1`, for which the inhibition worked out at 11.3% in test [1]; 3.73% in test [2]; 6.05% in test [3]; 3.74% in test [4]; 4.2% in test [5]; 4.12% in [6]. Besides, the inhibition in test [7] came to 2.07%; in test [8], 8.75%; in [9], 12.9%; in test [10] it was 5.39%; in test [11], 4.91%; in test [12], 3.03%. Further, the inhibition in test [13] was determined as 5.04%; in [14] it was 4.17%; in test [15], 8.02%; in test [16] it was 4.11%; in [17], 6.4%; in test [18] it was 8.71%. Further, the values for the inhibition in test [19] and in test [20] were 8.26% and 2.43%, respectively.
With `Nc1nccc(-c2c(-c3ccc(F)cc3)ncn2C2CCC(O)CC2)n1` (stereo not given), the inhibition in [1] was 35.9%; in test [2] it was 1.08%; in test [3], 32.1%; in test [4], 2.5%; in test [5], 14.7%; in test [6], -3.17%. Also, the inhibition in test [7] was 4.64%; in test [8], 6.79%; in [9] it was 45.9%; in test [10], 5.39%; in [11] it was 19.8%; in test [12], -2.78%. The inhibition in [13] was -2.56%; in test [14] it was 0.56%; in test [15], 11.3%; in test [16], -2.57%; in test [17] it was 1.23%; in test [18], -0.35%. Moreover, the inhibition in test [19] came to 1.39%; in [20] it was 2.77%.
For the compound `O=C(Nc1n[nH]c2cc(-c3cc(F)ccc3F)ccc12)C1CC1`, the inhibition in test [1] was found to be 8.75%; in test [2], 8.17%; in test [3], 2.98%; in test [4], 2.32%; in [5] it was 4.67%; in test [6] it was 3.32%. For the same compound, the inhibition came to 1.51% in [7]; 8.07% in [8]; 8.44% in test [9]; 2.98% in test [10]; 3.05% in test [11]; 2.89% in [12]. For the same compound, the inhibition stood at 3.45% in [13]; 0.53% in test [14]; 1.69% in test [15]; 1.35% in test [16]; 6.04% in [17]; 3.51% in test [18]. Also, the results for the inhibition in test [19] and in test [20] were 2.02% and -1.89%, respectively.
On to `CCS(=O)(=O)c1ccc(OC)c(Nc2ncc(-c3ccccc3Cl)o2)c1`, for which the inhibition is 8.86% in test [1]; 4.07% in test [2]; 3.23% in test [3]; 1.77% in test [4]; 1.22% in test [5]; -1.67% in [6]. Also, the inhibition is 1.42% in [7]; 4.14% in test [8]; 4.95% in [9]; -0.76% in test [10]; 2.34% in test [11]; 0.35% in test [12]. In addition, the inhibition in [13] was found to be 0.33%; in [14], 2.09%; in test [15] it was 7.29%; in [16], 6.83%; in test [17] it was 33%; in [18], 6.65%. For the same compound, the inhibition worked out at 32.4% in test [19] and 3.96% in test [20].
Turning to `Fc1ccc(-c2c(-c3ccncc3)nc3n2CCS3)cc1`, the inhibition in test [1] is 6.7%; in test [2] it was 1.23%; in test [3], 1.23%; in [4] it was -4.56%; in [5], -2.17%; in test [6], 1.03%. The inhibition in test [7] was 0.17%; in [8], 2.91%; in [9] it was 4.97%; in test [10], 0.77%; in [11], 1.89%; in [12] it was 1.15%. Moreover, the inhibition was 0.99% in test [13]; -4.25% in test [14]; 0.23% in test [15]; -1.78% in test [16]; 0.6% in test [17]; 1.37% in test [18]. Besides, the inhibition in test [19] is 1.47%; in [20], -6.43%.
`Cc1ccc(C(=O)NC2CCC2)cc1-c1ccc(C(=O)NCC2CC2)cc1`: the inhibition stood at 2.05% in test [1]; 3.94% in test [2]; 1.11% in [3]; 1.02% in [4]; 3.17% in test [5]; 3.5% in test [6]. In addition, the inhibition in [7] came out at 8.52%; in test [8], 16.7%; in [9], 17.7%; in test [10], 4.2%; in test [11], 2.82%; in test [12] it was 2.48%. Besides, the inhibition was found to be 1.75% in [13]; 5.21% in test [14]; 0.27% in [15]; 2.36% in [16]; 3.31% in test [17]; 3.29% in test [18]. The inhibition is 3.04% in test [19] and 0.25% in test [20].
